In ChEMBL document CHEMBL3433997, “St. Jude Leishmania screening dataset” (2016):

Assays:
Type in all cases: functional
[1] = molecular target: Solute carrier family 2, facilitated glucose transporter member 1 (Homo sapiens) (UniProt P11166); assay: ST_JUDE_LEISH: Cytotoxicity at 2uM final concentration against transgenic Leishmania Mexicana promastigotes LmGLUT1 that are glucose transport deficient and complemented with the human glucose transporter GLUT1. Activity is measured by DNA content using SYBR green in vitro
Solute carrier family 2, facilitated glucose transporter member 1 (Homo sapiens), sequence (P11166 whole entry): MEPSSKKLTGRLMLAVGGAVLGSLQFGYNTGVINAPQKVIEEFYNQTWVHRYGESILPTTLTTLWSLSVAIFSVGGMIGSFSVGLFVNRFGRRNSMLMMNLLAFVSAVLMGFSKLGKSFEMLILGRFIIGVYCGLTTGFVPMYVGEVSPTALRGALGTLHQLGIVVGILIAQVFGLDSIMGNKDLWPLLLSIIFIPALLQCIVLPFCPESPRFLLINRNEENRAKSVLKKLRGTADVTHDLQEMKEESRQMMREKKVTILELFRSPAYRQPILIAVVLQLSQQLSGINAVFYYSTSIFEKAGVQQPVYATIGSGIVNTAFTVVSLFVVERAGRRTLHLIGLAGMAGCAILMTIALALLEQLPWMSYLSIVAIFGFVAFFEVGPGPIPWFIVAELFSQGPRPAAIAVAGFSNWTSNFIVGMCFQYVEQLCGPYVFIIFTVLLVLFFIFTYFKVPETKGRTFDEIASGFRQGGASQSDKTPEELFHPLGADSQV

[2] = molecular target: Hexose transporter 1 (Plasmodium falciparum) (UniProt O97467); assay: ST_JUDE_LEISH: Cytotoxicity at 2uM final concentration against transgenic Leishmania Mexicana promastigotes LmPfHT that are glucose transport deficient and complemented with the Plasmodium falciparum hexose transporter. Activity is measured by DNA content using SYBR green in vitro
[3] = molecular target: Glucose transporter (Leishmania mexicana) (UniProt O61059); assay: ST_JUDE_LEISH: Cytotoxicity at 2uM final concentration against transgenic Leishmania Mexicana promastigotes LmGT2 that are glucose transport deficient and complemented with the L. Mexicana glucose transporter 2. Activity is measured by DNA content using SYBR green in vitro

SMILES	inhibition [1] [%]	inhibition [2] [%]	inhibition [3] [%]
Cc1cccc2nc(-c3cccc(-c4cccc(CNCCN5CCNCC5)c4)c3)[nH]c12	0.34	-3.8	0.48
Cc1ccc(C(=O)NC2C(=O)NC2c2ccccc2)c(C)c1 (stereo unspecified)	3.72	4.84	2.37
CCCN(c1ccc(C(F)(F)F)cc1[N+](=O)[O-])S(=O)(=O)C(c1ccccc1)c1ccc(C(F)(F)F)cc1[N+](=O)[O-] (stereo unspecified)	-0.48	6.88	-1.01
FC(F)(F)c1ccc(Nc2nnnc3ccccc23)cc1	7.74	7.45	6.1
CC(C)C[C@H](NC(=O)c1ccc(OCCN2CCOCC2)cc1)C(=O)N[C@H](/C=N/N1CCN(C)C1=O)CCc1ccccc1	3.09	5.16	3.85
COc1c(CNCCCCCCNCc2c(OC)c(OC)c3ccccc3c2OC)c(OC)c2ccccc2c1OC	67.6	11.8	56.7
COc1ccc(NC(=O)Nc2cccc(-c3cccc(-c4nc5ccccc5[nH]4)c3)c2)cc1	-1.96	-0.16	-1.98
N#Cc1ccc(-c2ccc(C(=O)NCCCCN3CCC(c4ccncc4)CC3)cc2)cc1	1.06	1.16	2.75
COc1ccc(CNCC(C)(C)c2nc(-c3ccc(Cl)c(O)c3)c(-c3ccncc3)[nH]2)cc1	0.93	0.9	-2.74
COc1cc(Cc2cnc(N)nc2N)c2c(c1OC)OC(C)(C)C=C2	4.17	5.13	4.87
COC(=O)c1ccc(C(=O)NCCCCN2CCC(c3ccc4c(c3OC)CCCC4)CC2)cc1-c1ccc(C(F)(F)F)cc1	2.23	1.47	2.29
CCCc1cc(=O)oc2cc(OC)c(C(=O)CC(C)C)c(OC)c12	0.58	3.76	6.92
